From PubChem BioAssay (NCATS)
Several values for one entry are separate records, joined by “and”; a condition that tells them apart may be missing. Equal values may be shown once. Results filed as inconclusive are left out. A call without a number means that no potency is given here. Activity calls are given as the source filed them. Unless noted, the call rests on the fitted dose curve; in most records, active means well fitted curve in the direction sought with a large enough effect; inconclusive means small, poorly fitted or top-dose-only effect, or another doubt; inactive means no such curve, though single readings can be large; an effect the other way counts as inactive or inconclusive.

How the values were obtained:
[1] = qHTS Assay for Lipid Storage Modulators (AID 1519; calls by dose curve); conditions: Drosophila S3 cells, BODIPY lipid droplet/cell ratio, laser cytometry, cells loaded with oleic acid
How it was run: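 Cells seeded at 5,000 per well were treated with compounds over a concentration series and loaded with oleic acid (400 uM, as added). Lipid droplet fluorescence (488 nm excitation, 500-530 nm channel) was read by laser-scanning cytometry and normalized to 20 uM Triacsin C.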

[2] = target: DNA repair nuclease/redox regulator APEX1 (Homo sapiens) (UniProt P27695); test: qHTS Validation Assay for Inhibitors of the Human Apurinic/apyrimidinic Endonuclease 1 (APE1) (AID 1705;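 further: TAMRA fluorescence gain over two minutes as APE1 cuts a quenched THF abasic duplex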)
How it was run: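 Human APE1 was preincubated with compound for 15 min at room temperature, then 50 nM (final) THF-abasic double-stranded DNA substrate bearing 5'-TAMRA and 3'-BHQ-2 was added. Incision-driven fluorescence rise (ex 525/em 598 nm) was read kinetically.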

[3] = Counterscreen for APE1 Inhibitors: Fluorescent Dye Displacement Validation Assay (AID 1707)
How it was run: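 Endpoint fluorescence read at 480 nm excitation / 540 nm emission; DNA-binding compounds lower signal by displacing 250 nM Thiazole Orange from 50 nM dsDNA containing a tetrahydrofuran abasic site, Tris-HCl pH7.5 buffer with NaCl and MgCl2.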

[4] = target: Endonuclease 4 (Escherichia coli (strain K12)) (UniProt P0A6C1); test: Counterscreen for APE1 Inhibitors: qHTS Validation Assay for Inhibitors of Endonuclease IV (AID 1708)
How it was run: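 Enzyme (2 nM) + compound, 15 min RT; add 50 nM TAMRA/BHQ-2 THF-site dsDNA; kinetic read ex525/em598, 3 reads/60 s; activity = read 3 − read 1. Buffer Tris pH 7.5, 50 mM NaCl, 2 mM MgCl2, DTT, Tween-20.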

[5] = qHTS for differential inhibitors of proliferation of Plasmodium falciparum line 7G8 (AID 1815);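 further: parasite growth measured after three days of incubation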; further: potency means the concentration at half of the fitted maximal effect
[6] = qHTS for differential inhibitors of proliferation of Plasmodium falciparum line GB4 (AID 1816); conditions: Potency: Plasmodium falciparum GB4 proliferation inhibition;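 further: parasite growth measured after 72 h incubation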; further: potency means the concentration at half of the fitted maximal effect
[7] = qHTS for differential inhibitors of proliferation of Plasmodium falciparum line 3D7 (AID 1876); further: potency means the concentration at half of the fitted maximal effect
[8] = qHTS for differential inhibitors of proliferation of Plasmodium falciparum line D10 (AID 1877);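 further: parasites grown with compound for 72 h before DNA staining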; further: potency means the concentration at half of the fitted maximal effect
[9] = qHTS for differential inhibitors of proliferation of Plasmodium falciparum line Dd2 (AID 1882); conditions: Potency: Plasmodium falciparum Dd2 proliferation inhibition; further: nearly all actives have a fitted effect of over 65% in size; further: potency means the concentration at half of the fitted maximal effect
How it was run: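 SYBR Green DNA fluorescence (ex 485, em 535 nm) after overnight lysis quantifies parasite growth; compound exposure lasted 72 h at 37 C on infected red cells at 2.5% hematocrit, 0.3% parasitemia (final). Artemisinin 0.29 uM and vehicle wells define normalization.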

[10] = qHTS for differential inhibitors of proliferation of Plasmodium falciparum line HB3 (AID 1886); conditions: Potency: Plasmodium falciparum HB3 proliferation inhibition;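 further: parasites grown with compound for 72 h before SYBR Green readout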; further: potency means the concentration at half of the fitted maximal effect
[11] = qHTS Assay for Modulators of Human Peripheral Myelin Protein 22 (PMP22) Expression/Activity (AID 1967; active means well fitted curve in the direction sought with a large enough effect in the signal ratio; the % refers to the signal ratio)
How it was run: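 MSC80 mouse Schwann cells stably carrying Pmp22 promoter–green click beetle luciferase plus EF-alpha–red luciferase control were dosed for 24h at 37 °C. Dual-colour luminescence was filter-overlap corrected; %Activity came from green/red ratio versus untreated cells.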

[12] = target: ATP-dependent DNA helicase Q1 (Homo sapiens) (UniProt P46063); test: qHTS Validation Assay for Inhibitors of RecQ-Like Dna Helicase 1 (RECQ1) (AID 2353)
How it was run: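 RECQ1T1 50 nM; forked duplex (20 bp + 30-nt ss tails) 200 nM, ATP 2 mM final; pH 8.0, 2 mM MgCl2, 2.5 ug/ml poly(dI-dC); 15 min compound preincubation; discontinuous kinetic read over 2 h at RT.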

[13] = Cytometric Cell-Based qHTS for Inhibitors of the mTORC1 Signaling Pathway in MEF (Tsc2-/-, p53-/-) Cells (AID 2660);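 further: Tsc2 and p53 null MEFs carrying empty vector with compound for 24 h; percent of cells above a phospho-rpS6 to PI ratio cutoff in each well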
How it was run: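 Cells are plated, treated with compound for 24 hrs at 37 degree Celsius, then fixed, blocked and immunostained for phospho-rpS6 Ser235/236. Propidium iodide counterstain follows. Per-well % positive cells is derived from the PI-normalized phospho-S6 signal.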

[14] = High Content Imaging Cell-Based qHTS for Inhibitors of the mTORC1 Signaling Pathway in MEF (Tsc2-/-, p53-/-) Cells (AID 2666);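 further: percent of cells scored positive for phospho-rpS6 Ser235/236 immunostaining by imaging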
How it was run: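 Inhibition of rpS6 phosphorylation is measured by immunofluorescence imaging in empty-vector Tsc2-/-, p53-/- mouse embryonic fibroblasts after 24 hrs compound exposure at 37 degree Celsius. Results are reported as % positive cells per well.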

[15] = qHTS for differential inhibitors of proliferation of Plasmodium falciparum line W2 (AID 1883); conditions: Potency: Plasmodium falciparum W2 proliferation inhibition;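 further: parasites grown with compound for 72 h before lysis and staining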; further: potency means the concentration at half of the fitted maximal effect
[16] = target: Ferritin light chain (Equus caballus) (UniProt P02791); test: qHTS Validation Assay for Identification of Novel General Anesthetics (AID 2323); further: potency means the concentration at half of the fitted maximal effect
How it was run: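 Competitive displacement of profluorescent 1-aminoanthracene (1-AMA, 50% saturated solution in PBS) from 10 uM horse-spleen apoferritin. Compounds incubated 10 min at room temperature; fluorescence read at 380 nm excitation/535 nm emission, normalized to free 1-AMA and complex, fitted with four-parameter Hill equation.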

[17] = Validation of Assay for Modulators of Lamin A Splicing (AID 1459; active means well fitted curve in the direction sought with a large enough effect in the signal ratio; the % refers to the signal ratio;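 further: cells exposed to compound for two days before reading; ratio rise marks activators and ratio drop marks inhibitors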)
How it was run: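 S3 HeLa cells stably expressing a lamin A-EGFP splicing minigene and DsRed2 were seeded at 600 cells/well in Opti-MEM with 2% FBS, pin-dosed, and incubated 48 hrs at 37 °C, 5% CO2. Laser-scanning cytometry (488 nm) gave GFP/RFP total intensity ratio.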

[18] = target: RecQ-like DNA helicase BLM (Homo sapiens) (UniProt P54132); test: qHTS Validation Assay for Inhibitors of Bloom's syndrome helicase (BLM) (AID 2364)
How it was run: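 BLM 50 nM in 25 mM Tris-HCl pH 8.0, 5 mM NaCl, 2 mM MgCl2, 1 mM DTT, 0.01% Tween-20, 2.5 ug/ml poly(dI-dC); 15 min cpd preinc, RT. Start: 200 nM forked DNA + 2 mM ATP (final). TAMRA read, 2 reads 2 h apart.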

[19] = measured here: cell count channel max response
[20] = measured here: lipid channel max response

Sequence of RecQ-like DNA helicase BLM (Homo sapiens) (P54132 whole entry, looked up): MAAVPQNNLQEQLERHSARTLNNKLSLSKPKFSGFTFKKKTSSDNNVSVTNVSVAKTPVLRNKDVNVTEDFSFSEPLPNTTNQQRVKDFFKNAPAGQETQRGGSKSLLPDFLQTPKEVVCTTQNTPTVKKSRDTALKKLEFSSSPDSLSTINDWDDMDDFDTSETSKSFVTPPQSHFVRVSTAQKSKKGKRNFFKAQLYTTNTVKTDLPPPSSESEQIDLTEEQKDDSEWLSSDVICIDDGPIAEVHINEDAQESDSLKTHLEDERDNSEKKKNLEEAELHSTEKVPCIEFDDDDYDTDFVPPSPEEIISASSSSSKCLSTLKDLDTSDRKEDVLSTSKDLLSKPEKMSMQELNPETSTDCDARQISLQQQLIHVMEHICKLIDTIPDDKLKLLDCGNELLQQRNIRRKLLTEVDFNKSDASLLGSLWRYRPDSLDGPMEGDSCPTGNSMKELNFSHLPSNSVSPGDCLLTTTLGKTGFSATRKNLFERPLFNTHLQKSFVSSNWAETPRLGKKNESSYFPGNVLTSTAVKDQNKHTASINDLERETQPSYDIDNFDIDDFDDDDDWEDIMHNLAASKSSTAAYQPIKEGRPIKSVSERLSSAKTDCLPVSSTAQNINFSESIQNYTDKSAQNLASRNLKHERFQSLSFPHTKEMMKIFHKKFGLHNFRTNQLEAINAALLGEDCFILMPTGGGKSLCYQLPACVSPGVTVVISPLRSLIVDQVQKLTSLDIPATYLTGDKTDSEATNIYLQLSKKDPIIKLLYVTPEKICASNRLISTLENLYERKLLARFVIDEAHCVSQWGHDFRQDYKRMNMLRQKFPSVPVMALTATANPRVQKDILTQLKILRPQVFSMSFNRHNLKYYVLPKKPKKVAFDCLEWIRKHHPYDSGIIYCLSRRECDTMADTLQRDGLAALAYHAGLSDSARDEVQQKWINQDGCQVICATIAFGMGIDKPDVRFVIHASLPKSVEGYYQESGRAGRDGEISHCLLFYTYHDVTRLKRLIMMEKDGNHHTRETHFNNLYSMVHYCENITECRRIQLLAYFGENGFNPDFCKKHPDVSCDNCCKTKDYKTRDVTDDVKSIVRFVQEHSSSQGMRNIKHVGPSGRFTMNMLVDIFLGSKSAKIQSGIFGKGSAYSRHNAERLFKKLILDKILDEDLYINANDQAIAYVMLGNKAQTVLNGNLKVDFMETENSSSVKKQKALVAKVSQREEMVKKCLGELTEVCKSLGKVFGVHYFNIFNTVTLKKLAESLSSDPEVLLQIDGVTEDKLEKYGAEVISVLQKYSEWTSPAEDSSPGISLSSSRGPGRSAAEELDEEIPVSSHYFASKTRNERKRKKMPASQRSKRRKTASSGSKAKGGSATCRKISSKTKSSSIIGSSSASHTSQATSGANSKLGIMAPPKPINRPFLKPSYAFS
Sequence of ATP-dependent DNA helicase Q1 (Homo sapiens) (P46063 whole entry, looked up): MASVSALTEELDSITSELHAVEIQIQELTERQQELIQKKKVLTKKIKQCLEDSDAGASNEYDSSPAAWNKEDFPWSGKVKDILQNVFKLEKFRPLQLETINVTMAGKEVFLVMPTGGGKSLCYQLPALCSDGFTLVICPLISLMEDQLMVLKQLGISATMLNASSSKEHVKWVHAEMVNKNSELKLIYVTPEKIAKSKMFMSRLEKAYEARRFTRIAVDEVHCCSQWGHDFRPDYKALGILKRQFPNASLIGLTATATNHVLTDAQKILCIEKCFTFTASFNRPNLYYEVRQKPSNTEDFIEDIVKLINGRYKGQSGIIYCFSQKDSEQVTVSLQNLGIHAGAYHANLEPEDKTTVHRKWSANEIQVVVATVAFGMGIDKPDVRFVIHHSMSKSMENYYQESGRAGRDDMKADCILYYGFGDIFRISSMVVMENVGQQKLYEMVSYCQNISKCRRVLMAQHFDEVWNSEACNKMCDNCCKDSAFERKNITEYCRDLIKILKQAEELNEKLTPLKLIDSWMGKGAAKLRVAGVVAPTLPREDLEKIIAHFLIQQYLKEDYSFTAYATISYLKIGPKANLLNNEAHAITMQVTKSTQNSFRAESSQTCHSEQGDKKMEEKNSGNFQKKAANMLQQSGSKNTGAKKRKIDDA
Sequence of DNA repair nuclease/redox regulator APEX1 (Homo sapiens) (P27695 whole entry, looked up): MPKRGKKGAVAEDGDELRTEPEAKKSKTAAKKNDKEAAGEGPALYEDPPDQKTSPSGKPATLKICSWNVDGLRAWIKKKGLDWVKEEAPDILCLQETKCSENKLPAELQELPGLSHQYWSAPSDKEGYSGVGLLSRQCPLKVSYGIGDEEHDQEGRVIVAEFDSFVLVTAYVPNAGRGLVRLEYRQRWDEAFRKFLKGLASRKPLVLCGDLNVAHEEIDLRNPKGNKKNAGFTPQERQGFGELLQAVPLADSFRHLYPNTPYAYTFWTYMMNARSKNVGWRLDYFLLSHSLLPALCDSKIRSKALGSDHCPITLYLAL
Sequence of Ferritin light chain (Equus caballus) (P02791 2-175 limits assumed): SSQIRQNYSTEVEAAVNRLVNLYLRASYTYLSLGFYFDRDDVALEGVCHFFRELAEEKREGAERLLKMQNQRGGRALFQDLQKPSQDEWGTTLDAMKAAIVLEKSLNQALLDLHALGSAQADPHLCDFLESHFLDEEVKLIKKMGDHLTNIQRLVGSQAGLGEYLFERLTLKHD

CCCCCCCCCCCCCCCCCC(=O)NCC(COP(=O)([O-])OCC[N+](C)(C)C)OCC (stereo not drawn)
activity change, negative = inhibition ([1]; at 57.5 µM (top of the series)): -1.69% (inactive) | max response [1, 19]: 15.1% | max response [1, 20]: 12.1% | Potency [2]: inactive | Potency [3]: inactive | Potency [4]: inactive | Potency [5]: inactive | Potency [6]: inactive | Potency [7]: inactive | Potency [8]: 14.1 µM (active) | Potency [9]: inactive | Potency [10]: inactive | outcome [11]: inactive | Potency [12]: inactive | outcome [13]: inactive | Potency [14]: inactive

O=c1[nH]c2cc(Cl)c(Cl)cc2[nH]c1=O
activity change, negative = inhibition ([1]; at 57.5 µM (top of the series)): -0.911% (inactive) | max response [1, 19]: -49.2% | max response [1, 20]: -51.3% | Potency [2]: inactive | Potency [3]: inactive | Potency [4]: inactive | Potency [7]: 2.51 µM (active) | Potency [9]: inactive | Potency [15]: 3.55 µM (active) | Potency [16]: inactive | Potency [12]: inactive | outcome [13]: inactive

O=C1CN(/N=C/c2ccc([N+](=O)[O-])o2)C(=O)N1
activity change, negative = inhibition ([1]; at 57.5 µM (top of the series)): 8.89% (inactive) | max response [1, 19]: 3.43% | max response [1, 20]: 14.3%

Cc1c(Nc2ncccc2C(=O)O)cccc1C(F)(F)F
activity change, negative = inhibition ([1]; at 25.7 µM (top of the series)): -1.24% (inactive) | max response [1, 19]: -9.98% | max response [1, 20]: -11.1%

COc1ccc(/C=C/C(=O)Nc2ccccc2C(=O)O)cc1OC
outcome [17]: inactive | Potency [4]: inactive | Potency [9]: inactive | Potency [16]: inactive | Potency [12]: inactive | Potency [18]: inactive | outcome [13]: inactive | Potency [14]: inactive

CCCN(CC1CC1)c1nc(C)nc(Nc2c(Cl)cc(Cl)cc2Cl)c1Cl
activity change, negative = inhibition ([1]; at 57.5 µM (top of the series)): -0.101% (inactive) | max response [1, 19]: -15.8% | max response [1, 20]: -15.8% | Potency [2]: inactive | Potency [3]: inactive | Potency [4]: inactive | Potency [5]: 3.55 µM (active) | Potency [6]: 3.98 µM (active) | Potency [7]: 2.82 µM (active) | Potency [8]: 3.98 µM (active) | Potency [9]: 11.2 µM (active) | Potency [15]: 3.16 µM (active) | Potency [10]: 4.47 µM (active) | Potency [16]: inactive | Potency [12]: inactive | outcome [13]: inactive | Potency [14]: inactive

S=C(S)OC1CC2CC1C1CCCC21 (stereo not drawn)
activity change, negative = inhibition ([1]; at 57.5 µM (top of the series)): -2.21% (inactive) | max response [1, 19]: -18.8% | max response [1, 20]: -14.9% | Potency [2]: inactive | Potency [3]: inactive | Potency [5]: inactive | Potency [6]: inactive | Potency [7]: inactive | Potency [8]: inactive | Potency [9]: inactive | Potency [15]: inactive | Potency [10]: inactive | outcome [11]: inactive | Potency [16]: 17.8 µM (active) | Potency [12]: inactive | outcome [13]: inactive | Potency [14]: inactive

N[C@@H](CC(=O)O)C(=O)O
activity change, negative = inhibition ([1]; at 57.5 µM (top of the series)): 4.62% (inactive) and -0.577% (inactive) | max response [1, 19]: -7.93% and 52.8% | max response [1, 20]: -3.65% and 51.4% | Potency [2]: inactive | Potency [3]: inactive | Potency [4]: inactive | Potency [5]: inactive | Potency [6]: inactive | Potency [7]: inactive | Potency [8]: inactive | Potency [9]: inactive | Potency [15]: inactive | Potency [10]: inactive | Potency [12]: inactive | outcome [13]: inactive | Potency [14]: inactive

C[C@@H](CN1CCC(Cc2ccccc2)CC1)[C@@H](O)c1ccc(O)cc1
activity change, negative = inhibition ([1]; at 57.5 µM (top of the series)): 0.466% (inactive) | max response [1, 19]: 15.4% | max response [1, 20]: 14.5% | Potency [2]: inactive | Potency [3]: inactive | Potency [4]: inactive | Potency [5]: 10 µM (active) | Potency [6]: 14.1 µM (active) | Potency [15]: 4.47 µM (active) | Potency [10]: inactive | outcome [11]: inactive | Potency [16]: inactive | Potency [12]: inactive | Potency [18]: inactive | outcome [13]: inactive | Potency [14]: inactive

COc1cc(NC(C)CCCN)c2ncccc2c1 (stereo not drawn)
activity change, negative = inhibition ([1]; at 57.5 µM (top of the series)): 7.1% (inactive) | max response [1, 19]: 14.8% | max response [1, 20]: 28.1%

C=C[C@@H]1CN2CC[C@@H]1C[C@H]2[C@H](O)c1ccnc2ccc(OC)cc12
Potency [2]: inactive | Potency [3]: inactive | Potency [9]: 0.316 µM (active) | Potency [16]: inactive | Potency [12]: inactive | Potency [18]: inactive | outcome [13]: inactive | Potency [14]: inactive

CN1CCc2cccc3c2C1Cc1ccc(O)c(O)c1-3 (stereo not drawn)
Potency [2]: inactive | Potency [3]: inactive | Potency [4]: inactive | Potency [5]: 2.24 µM (active) | Potency [6]: 2.24 µM (active) | Potency [7]: 2 µM (active) | Potency [8]: 2.24 µM (active) | Potency [9]: 6.31 µM (active) | Potency [15]: 2.24 µM (active) | Potency [10]: 2 µM (active) | Potency [16]: inactive | Potency [12]: inactive | Potency [18]: inactive | outcome [13]: inactive | Potency [14]: inactive

CN1CCc2ccccc2Cc2[nH]c3ccccc3c2CC1
Potency [2]: inactive | Potency [3]: inactive | Potency [4]: inactive | Potency [5]: 7.08 µM (active) | Potency [6]: 10 µM (active) | Potency [7]: 7.08 µM (active) | Potency [8]: 12.6 µM (active) | Potency [9]: 12.6 µM (active) | Potency [15]: 5.62 µM (active) | Potency [10]: 10 µM (active) | Potency [16]: inactive | Potency [12]: inactive | outcome [13]: inactive | Potency [14]: inactive
